About 13,000 (27%) of roughly 48,000 compounds showed an effect of 50% or more. Some of the results follow.
What follows are compounds tested on Wolbachia pipientis (assay: Anti-Wolbachia Cell-Based Screen). Settings: 5 µM.
Format: functional
Parameters: scale not given: in the data most compounds retested in dose-response had high values

SMILES | Percent Effect [%]
COc1cccc(-c2nc(CNCCCn3cccn3)cs2)c1 | 28.1
Cc1ccnc(OC[C@@]23CCO[C@@H]2CCN(c2ncccn2)C3)n1.O=C(O)C(F)(F)F | -11.59
O=C(c1cccc(-c2ncc[nH]2)c1)N1CCC(N2CCCC(O)C2)CC1 (stereo not given) | -7.829
CC(=O)N(Cc1noc(C)n1)C1CCN(Cc2ccccc2C#N)C1 (stereo not given) | -0.5328
CS(=O)(=O)N1CCC(C(=O)NC(Cc2ccsc2)c2cccnc2)CC1 (stereo not given) | 127.1
COC(=O)CCCN(C)C(c1cccnc1)c1ccc(F)cc1F (stereo not given) | -20.53
COc1c(C2CCCN2C(=O)c2cc(C)on2)c(C)nn1C (stereo not given) | 99.28
CC(SCC(=O)NC(N)=O)c1ccc(Cl)cc1 (stereo not given) | 8.768
COc1ccccc1OC1CCN(C(=O)c2cnc(C)s2)CC1 | 3.926
CCOc1cccc(C(=O)NCCC(=O)NCc2ccncc2)c1 | 103.5
Cc1ccsc1[C@@H]1CCN(C(=O)CCc2nc3ccccc3[nH]2)C[C@H]1O | -8.794
O=C1NCCCCC1NC(=O)N1CCCc2ccccc21 (stereo not given) | 0.9845
CSc1ncccc1C(=O)N1C[C@H]2CC[C@@H]1CN(c1ncccn1)C2 | -10.71
COCCn1cncc1CN1CCCC(C(=O)Cc2ccccc2)C1 (stereo not given) | -2.141
O=C(CNC(=O)C1CC1)NCc1ccc(Cl)s1 | 12.79
CNC(=O)C1CN(C(=O)COc2ccccc2)Cc2cn(C)nc21 (stereo not given) | 122.8
OCC(O)CSCc1ccc(F)cc1Cl (stereo not given) | -2.217
COCCn1ccnc1CN(Cc1ccccn1)CC(C)C | -12.4
c1ccc2oc(CCCN3CCCCC3Cn3cncn3)nc2c1 (stereo not given) | 92.19
CC(NC(=O)c1ccoc1)C(=O)N(C)Cc1cccc(C(F)(F)F)c1 (stereo not given) | 12.38
CNC(=O)c1ccc(-c2ccccc2)n1C | -8.126
CCc1cc(NCCNc2cccnc2)n2nccc2n1 | -9.581
Cc1ccc(N2CC[C@H]3OCC[C@@]3(C(=O)N3CCCO3)C2)nn1 | 93.84
CS(=O)(=O)NCc1cc(-c2cc(F)cc(F)c2)nc(N2CCCC2)n1 | 85.03
COCC(=O)N1C[C@H]2CCC[C@@]2(COC)C1 | 91.12
CCCN1CCN(S(=O)(=O)c2ncn(C)c2Cl)CC1 | 1.683
CCn1cc(N)c(-c2nnc3n2CCCC3)n1 | 106

SMILES | Percent Effect [%]
O=C(C[S+]([O-])Cc1ccccc1F)N1CCc2sccc2C1 (stereo not given) | 15.13
O=C(COCC(F)(F)C(F)F)N1CCC(c2ncc[nH]2)CC1 | -1.399
c1coc(-c2noc(CN3CC(n4cccn4)C3)n2)c1 | -9.344
COc1ccc(CNC(=O)N2CCCC(Nc3ccccc3)C2)cn1 (stereo not given) | -13.37
Cn1c(CN2CCOCC2)nnc1C1CCN(C(=O)C2CCCC2)CC1 | -7.454
O=C1CCCN1Cc1ncn2c1CN(C(=O)Cc1cccs1)CCC2 | 106.6
Cc1cc(C)n(C2CN(CC(=O)NCC(C)(C)N3CCOCC3)C2)n1 | 4.363
CC(C)N1CC(NC(=O)c2ccc(Cl)s2)CC1=O (stereo not given) | 98.39
CN(Cc1cn2c(n1)CN(C(=O)C1CCOCC1)CC2)Cc1ccco1 | -9.912
Cc1cnn(CC2CCCN2C(=O)c2ccc3[nH]nnc3c2)c1 (stereo not given) | 0.8571
CC(=O)NCCC1CCCCN1S(=O)(=O)c1ccc2ccccc2c1 (stereo not given) | 104.3
Cc1nn(C)c2nc(N(C)CC3CCN(CC(C)C)C3)sc12 (stereo not given) | -16.91
O=C(NCc1nc(C2CCCCC2)no1)C1CC(=O)N(C2CCCC2)C1 (stereo not given) | -9.19
Cc1ccc(Nc2nccc(C3CN(CC(N)=O)C3)n2)nc1 | -11.37
Cc1sc2ncc(-c3ccnc(NC4CCN(C)CC4)n3)c(=O)n2c1C | 102.6
COc1cc(C(=O)NCCS(=O)(=O)N(C)C)c2ccccc2n1 | 5.496
O=C1[C@@H]2C[C@H](O)CCN2C(=O)CN1CCSc1ccccn1 | 99.26
CC(C)c1nc2c(n1C)CCN(CC(=O)Nc1ccc(Cl)cn1)C2 | 6.553
O=C(CCOc1ccccc1F)N1CCC(O)CC1 | 96.9
O=C(NCC1CCOCC1)[C@H]1C[C@@H]2CCN(Cc3ccncc3)C[C@@H]2O1.O=C(O)C(F)(F)F.O=C(O)C(F)(F)F | 7.253
O=C(NCc1cc[nH]n1)NCC(c1ccc(F)cc1)N1CCOCC1 (stereo not given) | 5.34
Cc1ccc(CN2CC[C@H]3OCC[C@@H](C(=O)NCC4CC4)[C@@H]3C2)o1 | -3.1
O=C(NCCc1cccs1)[C@]12COC[C@H]1CN(Cc1ccncc1)C2.O=C(O)C(F)(F)F.O=C(O)C(F)(F)F | -23.54
CC(C)=CCCC(C)CN1CCC(n2cc(CO)nn2)CC1 (stereo not given) | -18.32
COCC1CN(C(=O)C2=CCCCC2)Cc2cnn(CC3CC3)c21 (stereo not given) | 3.854
OC1CCN(C2CCN(Cc3cnc(-c4cccs4)nc3)CC2)CC1 | 3.199
CC(=O)N1N=C(c2ccco2)OC1C(=O)NCCc1ccc(F)cc1 (stereo not given) | 117.3

SMILES | Percent Effect [%]
O=C1N(c2ccc(Br)cc2)Cc2nc(=O)[nH]n21 | 13.29
COc1ccc(F)cc1CSCC(=O)N(CCC#N)CCC#N | -2.312
CCN(CC)CCn1ccnc1-c1[nH]cnc1C | 9.707
CN(C)C(=O)CN1CCC2(CCCN(Cc3ccsc3)C2)C1=O (stereo not given) | -8.794
CC(C)Nc1nc(-c2ccccc2)nc2c1CCN(C(=O)CC#N)CC2 | 98.77
Cn1ccc(C(=O)NCc2cccc(Cn3ccnc3)c2)cc1=O | 0.02977
CS(=O)(=O)Cc1ccc(OCc2ccc(F)cc2)cc1 | -17.41
COc1ccc(CN(C)C2CSCCSC2)c2cccnc12 | -27.46
Cc1cc(C)cc(C(=O)Nc2ccc(CC3CC(=O)NC3=O)cc2)c1 (stereo not given) | -7.063
Cc1cnn(CC2CCCCN2CC(=O)Nc2c(C)n[nH]c2C)c1 (stereo not given) | 8.734
CNc1nc(CNC(=O)Nc2cccc(F)c2C)cs1 | -1.885
Cc1nc(CN2CCCN(C(=O)CCc3ccco3)CC2)cs1 | 136.5
CC(Cc1ccco1)NC(=O)Nc1cnn(CC(N)=O)c1 (stereo not given) | 6.71
CCN1CCN(C(=O)C2CCOC2)c2ccccc21 (stereo not given) | 120.4
Cc1cnn(CC2CCCCN2CCC(=O)Nc2cc(C)on2)c1 (stereo not given) | 2.664
CCOc1ccc(NC(=O)NCc2csc(NC)n2)cc1C | -0.8345
CC(C)CN1CCC2(C1)CN(S(=O)(=O)c1cn(C)cn1)C2.O=C(O)C(F)(F)F.O=C(O)C(F)(F)F | 81.89
Cn1cc(CCC(=O)NS(=O)(=O)N2CCCc3ccccc32)cn1 | -16.6
O=C(O)C1(Oc2ccccc2F)CCN(C/C=C/c2ccco2)CC1 | 10.04
CN1CCOC(c2cncc(CCC(N)=O)n2)C1 (stereo not given) | 120.9
Cc1ccc(C(=O)N2CCc3nc4c(C)csc4c(=O)n3CC2)cn1 | 130.6
CC(=O)N[C@@H]1CN(S(=O)(=O)Cc2ccccc2)C[C@H]1C(C)C | 4.897
CC(C)c1nc(COc2cccc3c2NC(=O)CO3)cs1 | -10.7
CCc1noc(CN2CCN(Cc3cccs3)CC2)n1 | 91.28
O=C(C1CCC1)N1CC[C@@H]2CN(Cc3cccnc3)S(=O)(=O)[C@@H]2CC1 | 102.5
O=C(O)C(F)(F)F.O=C(O)C(F)(F)F.O=C1CCC2(CCCN(Cc3nccs3)C2)N1CC1CC1 (stereo not given) | -83.2
Cc1ccc(CNC2CCN(CCc3ccncc3)CC2)s1 | -7.206

SMILES | Percent Effect [%]
COc1ccc(CNCC2CC2)cc1F | 0.5807
Cc1cccc(CN2CCc3onc(CN(C)C)c3C2)n1 | 101.4
CCn1cnnc1CNC(=O)N1CCC(C(=O)NC)CC1 | -5.598
CCC(=O)c1ccc(OCC(=O)NC(C)c2nnc(C)[nH]2)cc1 (stereo not given) | 8.329
CCCn1nc(C(=O)N(C)Cc2nnc3n2CCC3)ccc1=O | -34.52
COCc1noc(-c2ccc(N3CCCCC3CCCO)nc2)n1 (stereo not given) | 5.834
Cc1ccc(S(N)(=O)=O)cc1C(=O)N1CCc2c(ncnc2N(C)C)C1 | -11.64
CCCN1CCN(Cc2cccc(OC)c2)[C@H]2CS(=O)(=O)C[C@H]21 | -4.68
CCn1cnnc1CNC(=O)N1CCC(OCc2ccccc2)CC1 | 128.6
CCOCc1nn(C)c2c1CN(CCO)CC2 | 105.8
Cc1ccsc1C(=O)NC1CCN(c2cnn(C)c2)C1=O (stereo not given) | -14.12
COCCNC(=O)c1cc2c(s1)CCN2C(=O)c1ccccc1 | 3.263
COCCCNC(=O)Cc1cc(-c2ccccc2)on1 | -3.078
CN1CSC[C@H]1C(=O)N1CCN(Cc2cccc(F)c2)CC1 | -1.728
COC(=O)CC(NC(=O)CCCn1cccn1)c1ccc(Cl)cc1 (stereo not given) | -43.24
O=C(NC(CC(F)(F)F)c1ccc(Cl)cc1)c1nc(=O)[nH][nH]1 (stereo not given) | -2.983
CC(C)n1cc(CN2CCCN(C(=O)c3ccnn3C)CC2)cn1 | -7.528
O=C(NC[C@@H]1C[C@@H]2CN(C(=O)CO)C[C@H]2O1)c1ccsc1 | 119.3
COCC1COCCC12CCN(CCc1ccccc1)CC2.O=C(O)C(F)(F)F (stereo not given) | 7.834
CN(C)c1nccc(N(C)C2CCOCC2)n1 | 2.354
CC(C)c1cc(C(=O)N(c2ccc(F)cn2)C2CCOCC2)nn1C | -15.95
CC(CNC(=O)Nc1cn[nH]c1)N1CCOCC1 (stereo not given) | 3.391
Cc1cnn(CC2CCCN2CC(=O)Nc2nccs2)c1 (stereo not given) | 91.79
O=C(Cc1ccncc1)N1CCC2(CC1)CC(c1ccccc1)CO2.O=C(O)C(F)(F)F (stereo not given) | 104.1

Source: ChEMBL document CHEMBL3988442, “University of Dundee, Small-Polar-MMV Screening Library” (2021)
